The source of these data is PubChem BioAssay.

Molecules are shown by their SMILES. The source made the active and inactive calls.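 Rule for the calls, unless noted: active = inhibition above 20% together with a positive visual image hit; inconclusive = visual image hit but inhibition not above 20%; inactive = no visual image hit.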

Experiment [1] is described as follows: inhibitors of TNFa-induced NFkB p65 translocation, primary screen, imaging, HUVEC, MLSMR starter and 10KST1 sets (AID 438).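 For inhibition: signal is the nuclear over cytoplasmic p65 intensity ratio per well.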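 Note: compound added about 3h40 before a 20 min TNFalpha stimulation.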 Conditions: HUVEC TNFa-induced p65 nuclear translocation; cell count: measured here: nuclei count (cytotoxicity indicator), at 2.08 µM; inhibition: at 2 µM, stronger effect = higher value, 0% TNFa-plus-vehicle, 100% no-TNFa wells.
Experiment [2] in a line: inhibitors of mutant huntingtin aggregation, primary screen, imaging, exon1htt(103Q)mCFP cells, high-content imaging (AID 483;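 active = visual image review flags a hit and inhibition of aggregation exceeds 20%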;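 note: compound exposure lasted 3 days before fixation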;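 for nuclei count: percent of the per-plate median nuclei count of sample wells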). Conditions: exon1htt(103Q)mCFP cell line, aggregate imaging, at 2 µM; inhibition of aggregation: stronger effect = higher value; nuclei count: measured here: cell count, toxicity.
Experiment [3] in a line: inhibitors of E-selectin induction by TNFa, primary screen, imaging, HUVEC, immunofluorescence, MLSMR starter and 10KST1 sets (AID 487;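 active = visually confirmed hit in the image check and inhibition above 20%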;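 for inhibition: signal is fraction of cell area covered by stained E-selectin grains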;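 for nuclei count: 100% = median nuclei count of all wells on the same plate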). Conditions: HUVEC TNFalpha-induced E-selectin immunofluorescence imaging, at 2 µM; inhibition: stronger effect = higher value; nuclei count: measured here: cell number, toxicity.
The target of experiment [4] is Voltage-gated potassium channel subunit beta-2 (Rattus norvegicus) (UniProt P62483). As to the kind of experiment: KvBeta enzyme negative modulators, primary screen, biochemical, NADPH fluorescence (AID 622;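 active = fluorescence slope higher than the sample average by over 3 SD, cut at about -0.22 in these data, passing the limit was not always enough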;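 note: slope of raw intensity against log time taken from 70 to 1610 s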). Conditions: recombinant KvBeta, 4-cyanobenzaldehyde reduction, at 10 µM, stronger effect = higher value.
Experiment [5] has the same target. As to the kind of experiment: KvBeta positive modulators, primary screen, biochemical, NADPH fluorescence (AID 623;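 active = NADPH fluorescence slope more negative than the mean of all samples by about 3 SD, 99.7% confidence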;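 note: fluorescence intensity change per second fitted from 20 to 320 s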). The following applies: Recombinant KvBeta, NADPH fluorescence decrease slope, 10 min; at 10 µM; stronger effect = lower value.
Experiment [6] deals with Alpha-2C adrenergic receptor (Homo sapiens) (UniProt P18825). As to the kind of experiment: modulators of alpha2C/GIRK thallium flux, primary screen, cell-based, HEK293 alpha2C/GIRK1/2 (AID 624;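 active = fluorescence slope after compound addition differing from the mean of all screened samples at 99.7% confidence, in either direction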;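 note: slope of fluorescence ratio to pre-addition baseline per second over 15 to 24 s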). Conditions: thallium flux BTC fluorescence, at 10 µM, actives lie on both sides.
Experiment [7] can be described thus: inhibitors of Sendai virus-induced IRF3 signaling, primary screen, TLR/RLR signaling modifier project, cell-based, Sendai virus stimulus, luciferase, 10K MLSCN set (AID 602276;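 active = inhibition at or above 50% at 10 µM; inactive = inhibition below 50%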;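 note: firefly luciferase from ISG56 promoter only with Renilla not read in this screen; 0% = Sendai virus plus DMSO and 100% = medium plus DMSO without virus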). Conditions: HEK293 RL24 IRF3 luciferase reporter, at 10 µM, stronger effect = higher value. A general note: In a reporter assay the amount or activity of a reporter protein is the signal.
The nature of experiment [8]: inhibitors of poly I:C-induced TLR3 signaling, primary screen, cell-based, poly I:C stimulus, luciferase, 10K MLSCN set (AID 602277;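 active = inhibition of the reporter signal at or above 50%; inactive = inhibition below 50%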). Conditions: HEK293-TLR3 RL24 IRF3 luciferase reporter, at 10 µM, stronger effect = higher value.

Alpha-2C adrenergic receptor (Homo sapiens), sequence (P18825 whole entry, looked up): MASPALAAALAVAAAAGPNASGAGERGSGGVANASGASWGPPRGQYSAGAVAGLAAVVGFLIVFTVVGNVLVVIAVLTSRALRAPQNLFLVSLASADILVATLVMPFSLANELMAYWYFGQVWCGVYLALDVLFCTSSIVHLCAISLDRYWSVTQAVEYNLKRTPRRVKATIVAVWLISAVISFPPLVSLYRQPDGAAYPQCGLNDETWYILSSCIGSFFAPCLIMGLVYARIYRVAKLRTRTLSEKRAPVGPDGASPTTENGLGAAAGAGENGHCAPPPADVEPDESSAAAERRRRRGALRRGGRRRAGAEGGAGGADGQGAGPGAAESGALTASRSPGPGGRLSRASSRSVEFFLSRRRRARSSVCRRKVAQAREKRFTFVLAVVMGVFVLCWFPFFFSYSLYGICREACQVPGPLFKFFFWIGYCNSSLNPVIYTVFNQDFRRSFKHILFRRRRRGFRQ
Voltage-gated potassium channel subunit beta-2 (Rattus norvegicus), sequence (P62483 whole entry, looked up): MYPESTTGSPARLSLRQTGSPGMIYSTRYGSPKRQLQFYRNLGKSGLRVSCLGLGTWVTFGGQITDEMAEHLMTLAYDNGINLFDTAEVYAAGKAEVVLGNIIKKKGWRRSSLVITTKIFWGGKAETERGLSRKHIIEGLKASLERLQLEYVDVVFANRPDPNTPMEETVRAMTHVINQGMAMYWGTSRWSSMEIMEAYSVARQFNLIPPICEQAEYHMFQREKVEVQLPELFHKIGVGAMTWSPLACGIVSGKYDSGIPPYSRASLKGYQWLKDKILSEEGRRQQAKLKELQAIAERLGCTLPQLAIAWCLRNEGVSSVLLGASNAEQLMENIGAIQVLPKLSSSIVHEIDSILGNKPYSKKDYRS

As usually defined, the inhibition is the change of the read-out against control, counted positive when it falls. Turning to `CCOC(=O)c1cc2c(=O)n3ccccc3nc2n(CC(C)C)c1=NC(=O)c1ccco1`, in experiment [1], the cell count turned out to be 659. The inhibition in experiment [1] was -13.4% (inactive); in experiment [3], -49.4% (inactive); in experiment [7], 2.77% (inactive); in experiment [8] it was 20.4% (inactive). Further, in experiment [2], the inhibition of aggregation was 6.2% (inactive). Besides, the nuclei count in experiment [2] was 96.7%; in experiment [3], 112%. For the same compound, the fluorescence slope in experiment [4] was -0.532 (inactive). Also, the NADPH fluorescence slope in experiment [5] is -5.6e-06 (inactive). In experiment [6], the slope was 0.00344 (inactive).

As for `CCn1c(C)c(CCC(=O)O)c(=O)n2nc(-c3ccccc3OC)cc12`, in experiment [1], the cell count turned out to be 400. Further, the inhibition is 7.4% (inactive) in experiment [1], -121% (inactive) in experiment [3], -9.14% (inactive) in experiment [7] and 2.68% (inactive) in experiment [8]. For the same compound, in experiment [2], the inhibition of aggregation is 0% (inactive). Moreover, the nuclei count in experiment [2] worked out at 103%; in experiment [3], 108%. In addition, the fluorescence slope in experiment [4] was -0.548 (inactive). In experiment [5], the NADPH fluorescence slope was -1.2e-05 (inactive). The slope in experiment [6] is 0.00427 (inactive).

Take `O=C(Cn1nc(Cc2ccncc2)c2ccccc2c1=O)N1CCc2ccccc2C1`: the cell count in experiment [1] amounted to 726. For the same compound, the inhibition in experiment [1] was -7.3% (inactive); in experiment [3] it was -57.6% (inactive); in experiment [7] it was -3.59% (inactive); in experiment [8], 15.5% (inactive). In experiment [2], the inhibition of aggregation is -6.8% (inactive). For the same compound, the nuclei count in experiment [2] was 103%; in experiment [3], 122%. For the same compound, the fluorescence slope in experiment [4] was -0.527 (inactive). Besides, the NADPH fluorescence slope in experiment [5] was -2.1e-05 (inactive). In experiment [6], the slope was 0.0064 (inactive).

For `Cc1ccc(C2=Nc3ccccc3NC(C)(c3ccc(C)o3)C2)o1` (centres undefined), the cell count in experiment [1] was determined as 696. Besides, the inhibition in experiment [1] was 1.6% (inactive); in experiment [3], -39.9% (inactive); in experiment [7], -47.1% (inactive); in experiment [8], -67.9% (inactive). Also, the inhibition of aggregation in experiment [2] was -18.4% (inactive). Moreover, the nuclei count in experiment [2] and in experiment [3] was 100% throughout. In experiment [4], the fluorescence slope is -0.54 (inactive). Moreover, in experiment [5], the NADPH fluorescence slope is 1.2e-05 (inactive). Also, in experiment [6], the slope was 0.00401 (inactive).

As for `O=C1Nc2ccccc2OC1CC(=O)N1CCCC1` (centres undefined), in experiment [1], the cell count is 491. Moreover, the inhibition is -6.6% (inactive) in experiment [1], -105% (inactive) in experiment [3], 6.75% (inactive) in experiment [7] and 28.5% (inactive) in experiment [8]. In addition, in experiment [2], the inhibition of aggregation is 44.6% (active). Further, the nuclei count is 80.1% in experiment [2] and 115% in experiment [3]. Also, the fluorescence slope in experiment [4] is -0.522 (inactive). Further, in experiment [5], the NADPH fluorescence slope was -1.3e-05 (inactive). Besides, in experiment [6], the slope was 0.00582 (inactive).

With `COc1ccc(C)cc1NC(=O)CSc1nnnn1Cc1ccccc1`, the cell count in experiment [1] was 709. For the same compound, the inhibition in experiment [1] was -1.6% (inactive); in experiment [3] it was 8.3% (inactive); in experiment [7] it was -7.12% (inactive); in experiment [8], 13.4% (inactive). Further, the inhibition of aggregation in experiment [2] is -27.3% (inactive). Further, the values for the nuclei count in experiment [2] and in experiment [3] were 107% and 124%, respectively. In addition, in experiment [4], the fluorescence slope was -0.528 (inactive). In addition, the NADPH fluorescence slope in experiment [5] is -1.1e-05 (inactive). Besides, the slope in experiment [6] is 0.00685 (inactive).

For `Cc1cc(C(N)=O)c2cc(Br)ccc2n1`, the cell count in experiment [1] is 367. In addition, the inhibition in experiment [1] was 5.5% (inactive); in experiment [3], -54% (inactive); in experiment [7], 4.62% (inactive); in experiment [8] it was 32.5% (inactive). Also, in experiment [2], the inhibition of aggregation was 0.7% (inactive). The nuclei count in experiment [2] was 94.5%; in experiment [3], 120%. Also, the fluorescence slope in experiment [4] is -0.436 (inactive). In addition, the NADPH fluorescence slope in experiment [5] is -5.1e-05 (inactive). Moreover, the slope in experiment [6] was 0.0072 (inactive).

On to `COc1ccc(NC(=O)CSc2nnc(-c3ccccc3)n2N)cc1`, for which the cell count in experiment [1] was 438. Besides, the inhibition in experiment [1] was 0% (inactive); in experiment [3], -13.6% (inactive); in experiment [7], 15.8% (inactive); in experiment [8], 24% (inactive). In experiment [2], the inhibition of aggregation is 4.9% (inactive). Moreover, the nuclei count is 103% in experiment [2] and 114% in experiment [3]. Also, the fluorescence slope in experiment [4] was -0.38 (inactive). Further, the NADPH fluorescence slope in experiment [5] was 9.8e-06 (inactive). The slope in experiment [6] was 0.00577 (inactive).

As to `CCOC(=O)Cc1csc(/C(=N/O)C(N)=O)n1`, in experiment [1], the cell count was 638. Also, the inhibition in experiment [1] was 2.7% (inactive); in experiment [3], -62.8% (inactive); in experiment [7], 13.2% (inactive); in experiment [8] it was 15.9% (inactive). In addition, the inhibition of aggregation in experiment [2] is 0.1% (inactive). Also, the nuclei count amounted to 126% in experiment [2] and 108% in experiment [3]. Moreover, the fluorescence slope in experiment [4] is -0.48 (inactive). Further, the NADPH fluorescence slope in experiment [5] is -9.9e-05 (inactive). In addition, the slope in experiment [6] is 0.00629 (inactive).

`Cc1cc(=O)oc2c1ccc1oc(/C(=N/O)c3ccccc3)c(C)c12`: in experiment [1], the cell count was 456. Further, the inhibition in experiment [1] is -19% (inactive); in experiment [3], 1.5% (inactive); in experiment [7], 7.72% (inactive); in experiment [8], 13.6% (inactive). Besides, the inhibition of aggregation in experiment [2] was 34.1% (inactive). Also, the nuclei count in experiment [2] is 77.6%; in experiment [3] it was 110%. The fluorescence slope in experiment [4] was -0.357 (inactive). For the same compound, the NADPH fluorescence slope in experiment [5] was -3.7e-05 (inactive). Moreover, the slope in experiment [6] was 0.00542 (inactive).

Turning to `Cc1nc(NCc2ccc3c(c2)OCO3)c2oc3ccccc3c2n1`, the cell count in experiment [1] came out at 292. In addition, the inhibition in experiment [1] was 12.8% (inactive); in experiment [3], 44.7% (inactive); in experiment [7], 4.64% (inactive); in experiment [8] it was -12% (inactive). In addition, the inhibition of aggregation in experiment [2] was -3.5% (inactive). Moreover, the results for the nuclei count in experiment [2] and in experiment [3] were 105% and 101%, respectively. The fluorescence slope in experiment [4] is -0.516 (inactive). In addition, in experiment [5], the NADPH fluorescence slope was 2.5e-05 (inactive). Further, the slope in experiment [6] was 0.00488 (inactive).

In the case of `COCC(=O)Nc1cc(OC)ccc1OC`, in experiment [1], the cell count came to 230. The inhibition in experiment [1] was -7% (inactive); in experiment [3] it was -28.5% (inactive); in experiment [7], 12.1% (inactive); in experiment [8], 31% (inactive). Further, the inhibition of aggregation in experiment [2] is 8.8% (inactive). The nuclei count was found to be 87.6% in experiment [2] and 84.6% in experiment [3]. The fluorescence slope in experiment [4] is -0.501 (inactive). Moreover, the NADPH fluorescence slope in experiment [5] is 3.1e-05 (inactive). Further, the slope in experiment [6] was 0.0057 (inactive).

Turning to `O=C(CSc1nc2ncccc2[nH]1)Nc1ccc2c(c1)OCCO2`, the cell count in experiment [1] was determined as 507. Also, the inhibition is 1.7% (inactive) in experiment [1], -113% (inactive) in experiment [3], -4.29% (inactive) in experiment [7] and -22.7% (inactive) in experiment [8]. Also, in experiment [2], the inhibition of aggregation is 10.1% (inactive). The nuclei count in experiment [2] turned out to be 87.8%; in experiment [3] it was 177%. In addition, the fluorescence slope in experiment [4] is -0.509 (inactive). The NADPH fluorescence slope in experiment [5] is 2.9e-05 (inactive). In experiment [6], the slope is 0.00643 (inactive).

For the compound `CN1CCN(c2oc(COc3ccc(-c4ccccc4)cc3)nc2C#N)CC1`, the cell count in experiment [1] is 3. Besides, the inhibition is 117% (active) in experiment [1], -35.9% (inactive) in experiment [3], 8.52% (inactive) in experiment [7] and -19.8% (inactive) in experiment [8]. Further, in experiment [2], the inhibition of aggregation was 18.4% (inactive). Moreover, the nuclei count in experiment [2] turned out to be 98.4%; in experiment [3], 111%. Besides, in experiment [4], the fluorescence slope is -0.425 (inactive). Also, the NADPH fluorescence slope in experiment [5] was 1e-05 (inactive). In addition, the slope in experiment [6] was 0.00577 (inactive).
